Only a selection was taken, and hits are over-represented in it overall.
Tb PFK block: inhibitors of T. brucei phosphofructokinase; O15648; AID 485367; Potency, µM (top dose mostly 57.5 µM), for inactives: top-dose activity, negative = inhibition, usual class: inhibitors; hit rate 0.17% among 330,000; T. brucei PFK, ADP-Glo luminescence;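 further: potency means the concentration at half of the fitted maximal effect; 0% = uninhibited 1x PFK enzyme wells and -100% = no-enzyme wells; nearly all actives have a fitted effect of over 60% in size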
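In TEA buffer at pH 8.0 with 5 mM MgCl2, enzyme (1.25 nM) converted F6P (0.5 mM) and ATP (0.1 mM) for 45 min at room temperature. ADP product was read by luciferase luminescence.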
Tb PGK inh: T. brucei PGK inhibition. PGK/GAPDH coupled, Kinase-Glo luminescence, 60 min. Potency, µM (titrated, usually from 57.5 µM), for the others: at the top dose activity change, negative = inhibition, usual class: inhibitors. hit rate 0.043% among 380,000. AID 602233; further: potency means the concentration at half of the fitted maximal effect; nearly all actives have a fitted effect of over 60% in size
Target sequence (P07378 whole entry, looked up): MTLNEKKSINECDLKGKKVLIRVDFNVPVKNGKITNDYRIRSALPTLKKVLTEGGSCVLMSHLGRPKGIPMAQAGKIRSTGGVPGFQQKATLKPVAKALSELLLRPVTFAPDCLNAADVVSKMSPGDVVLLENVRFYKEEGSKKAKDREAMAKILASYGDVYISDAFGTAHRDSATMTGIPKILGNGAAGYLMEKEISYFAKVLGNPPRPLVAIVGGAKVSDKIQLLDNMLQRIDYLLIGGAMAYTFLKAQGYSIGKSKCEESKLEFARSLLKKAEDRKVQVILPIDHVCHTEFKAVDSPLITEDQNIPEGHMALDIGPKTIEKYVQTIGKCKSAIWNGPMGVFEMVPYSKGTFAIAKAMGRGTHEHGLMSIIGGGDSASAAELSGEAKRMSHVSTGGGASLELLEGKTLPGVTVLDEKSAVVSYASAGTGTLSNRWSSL
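Luminescent ATP detection (Kinase-Glo Plus) follows a 60-minute room-temperature incubation, with wells lacking PGK as controls. Buffer: 100 mM TEA (pH 7.6), 5 mM MgCl2, 0.01% Tween-20. Coupling enzyme GAPDH (100 nM final) supplies unstable 1,3-BPG in-well.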
Pin1 inh: inhibitors of human Pin1. Q13526. Pin1 FP peptide displacement, HiFluor488, 10 min. Potency, µM (series often up to 115 µM), for the others: at the top dose activity, negative = inhibition, actives largely listed as inhibitors. hit rate 0.009% among 390,000. AID 504891; active means well fitted inhibition curve with a large enough effect in the polarisation, with a control signal flat, not every such curve was filed as active; inconclusive means small, poorly fitted or top-dose-only effect, or effect the other way, or a change in a side signal; inactive means no such curve, though single readings can be large or run the other way; the % refers to the polarisation; further: potency means the concentration at half of the fitted maximal effect
Target sequence (Q13526 whole entry, looked up): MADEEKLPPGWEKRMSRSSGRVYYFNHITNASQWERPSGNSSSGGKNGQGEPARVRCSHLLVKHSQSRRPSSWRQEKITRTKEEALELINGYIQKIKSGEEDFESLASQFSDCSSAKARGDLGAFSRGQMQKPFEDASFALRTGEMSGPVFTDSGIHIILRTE
PI4K2A inh: PI4K2A (human) kinase inhibition. Q9BTU6. purified PI4K2A, ADP-Glo luminescence, 1 h; stronger effect = lower value. activity change, negative = inhibition, % at 76.9 µM. hit rate 0.13% among 420,000. AID 1346378; in the data active means activity change below about -50%; inconclusive means mostly about -30% to -49%;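 further: -100% = wells without enzyme as full effect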
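Compounds are screened against recombinant PI4K2A using PI as substrate and ATP, the latter dispensed at 300 microM. Reactions run one hour at ambient temperature before ADP-Glo detection; full inhibition defined by wells lacking enzyme.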
PI5P4Ka inh: blocks human PI5P4K alpha kinase activity. hit rate 1.2% among 330,000. P48426. max response, %. AID 652105. PI5P4Kalpha enzyme, ADP-Glo luminescence, 60 min; stronger effect = lower value; active means max response of -50% or lower; inconclusive means between -30% and -50%; inactive means -30% or higher; further: value at the top dose of about 77 µM
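qHTS, 1536-well: enzyme/substrate mix, compound by pin tool, 5 microM ATP final; RT 60 min; ADP-Glo reagents 1 (45 min) then 2 (30 min); luminescence.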
Active calls of the source: *. Unless noted, the call rests on the fitted dose curve; in most records, active means well fitted curve in the direction sought with a large enough effect; inconclusive means small, poorly fitted or top-dose-only effect, or another doubt; inactive means no such curve, though single readings can be large; an effect the other way counts as inactive or inconclusive. Unless noted, on the % scale 0 is the no-effect control and ±100 the full control effect.

O=C1c2ccccc2C(=O)c2c1ccc(O)c2O was read as Tb PGK inh inconclusive, Pin1 inh inconclusive, PI4K2A inh -27 and PI5P4Ka inh -74*.
Screening O=C(CCc1ccccc1)NCCc1csc(-c2cccc(F)c2)n1 returned Tb PGK inh -6%, Pin1 inh -3% and PI4K2A inh -3.
C=CCn1c(SCc2nc3sc(C(=O)O)c(C)c3c(=O)[nH]2)nnc1-c1ccc(C(C)(C)C)cc1 was read as Tb PFK block 23%, Tb PGK inh -17%, Pin1 inh -14%, PI4K2A inh -4 and PI5P4Ka inh -51*.
`Nc1ncc(N=Nc2cc(C(=O)O)ccc2Cl)s1` gave Tb PFK block 0%, Tb PGK inh -12%, Pin1 inh -12%, PI4K2A inh -11 and PI5P4Ka inh -54*.
For O=C1/C(=C/c2ccc(O)c([N+](=O)[O-])c2)SC(=S)N1Cc1ccccc1 the results were Tb PFK block 6%, Tb PGK inh -4%, Pin1 inh 33%, PI4K2A inh -18 and PI5P4Ka inh -7.
For O=C(O)c1ccc(N/N=C/c2ccc3nccnc3c2)cc1 the results were Tb PFK block -2%, Tb PGK inh inconclusive, Pin1 inh 0%, PI4K2A inh -55* and PI5P4Ka inh -15.
For N#Cc1c(N2CCCCC2)nc(N)c2c(N)nc3c(c12)CC(c1ccccc1)O3 (stereo unspecified) the results were Tb PFK block 1%, Tb PGK inh -7%, Pin1 inh 1%, PI4K2A inh 7 and PI5P4Ka inh -64*.
Screening Cc1ccccc1NCc1nc2ccccc2n1CCOc1ccccc1 returned Tb PGK inh -8%, Pin1 inh 1% and PI4K2A inh -1.
`COC1=C/C(=C/c2c(N)n3c(nc2=O)sc2cc(S(C)(=O)=O)ccc23)C=CC1=O` gave Tb PFK block 1%, Tb PGK inh inactive, Pin1 inh inconclusive, PI4K2A inh 4 and PI5P4Ka inh -76*.
`Cc1c(Cl)cnc(NC(=O)COC(=O)C(NC(=O)c2ccco2)C(C)C)c1Cl` (stereo unspecified) gave Tb PFK block 1%, Tb PGK inh -1%, Pin1 inh -14%, PI4K2A inh -9 and PI5P4Ka inh -16.
`COc1cccc(-c2cnc3c(NC=O)cc(-c4ccc(O)c(OC)c4)cn23)c1` gave PI4K2A inh -9 and PI5P4Ka inh -65*.
CN1C(=O)[C@H]2[C@@H](/C=C/c3ccccc3)N3C(=O)CN(CC4CC4)C(=O)[C@@]3(C)[C@H]2C1=O was read as Tb PFK block -2%, Tb PGK inh 2%, Pin1 inh -2%, PI4K2A inh 4 and PI5P4Ka inh 5.
C#CCNC(=O)C1=C[C@H](c2ccc(C#C)cc2)C[C@H](OCc2ccc(CO)cc2)O1 was read as Tb PGK inh 2%, Pin1 inh 20%, PI4K2A inh -22 and PI5P4Ka inh -59*.
For Cc1ccc(N(C)S(=O)(=O)c2c(C)[nH]c(C)c2C(=O)N2CCCC2)cc1 the results were Tb PFK block -5%, Tb PGK inh 4%, Pin1 inh -1%, PI4K2A inh -2 and PI5P4Ka inh -1.
For OC(c1cccc(Cl)c1)c1nccc2ccccc12 (stereo unspecified) the results were Tb PFK block -25%, Tb PGK inh inactive, Pin1 inh 5%, PI4K2A inh 3 and PI5P4Ka inh 0.
`CSC1=NSC2=NC(=O)/C(=C/c3coc4ccccc4c3=O)C(=N)N12` gave Tb PFK block 5%, Tb PGK inh -13%, Pin1 inh inconclusive, PI4K2A inh -9 and PI5P4Ka inh -61*.
C=CCc1cccc2cc(C(=O)Nc3ccccc3C(=O)O)c(=O)oc12 was read as Tb PFK block 5%, Tb PGK inh 2%, Pin1 inh 2%, PI4K2A inh 3 and PI5P4Ka inh -61*.
Screening Cc1cc(C)cc(NC2=C(N)C(=O)c3ccccc3C2=O)c1 returned Tb PFK block 1%, Tb PGK inh -10%, Pin1 inh -7%, PI4K2A inh -50* and PI5P4Ka inh 6.
For Nc1ncc(Br)cc1S(=O)(=O)NCCC(=O)N1CCN(c2ncccn2)CC1 the results were Tb PFK block 5%, Tb PGK inh -3%, Pin1 inh 3%, PI4K2A inh -4 and PI5P4Ka inh -4.
CC1Cc2cc(/C=C3/SC(=S)NC3=O)ccc2O1 (stereo unspecified) was read as Tb PFK block 5%, Tb PGK inh -4%, Pin1 inh 1%, PI4K2A inh -3 and PI5P4Ka inh -94*.
`COc1cc(-c2nnc(SCC(=O)NC(C)C)o2)cc(OC)c1OC` gave Tb PGK inh -7%, Pin1 inh 1% and PI4K2A inh -9.
`COc1cc(/C=C2/C(=O)CNC2=O)ccc1O` gave Tb PFK block inconclusive, Tb PGK inh -3%, Pin1 inh 37%, PI4K2A inh -4 and PI5P4Ka inh -56*.
O=C1CSC(=S)N1/N=C/c1ccc2c(c1)OCCO2 was read as Tb PFK block 0%, Tb PGK inh -10%, Pin1 inh 30%, PI4K2A inh 3 and PI5P4Ka inh -57*.
For CCc1ccc(Nc2n[n+](-c3ccccc3)c(-c3ccc(SC)cc3)s2)cc1 the results were Tb PFK block -5%, Tb PGK inh inactive, Pin1 inh 8%, PI4K2A inh -9 and PI5P4Ka inh -22.
`O=C(O)c1cccc(NC(=O)C2CC(=O)N(Cc3ccccc3)C2)c1` (stereo unspecified) gave Tb PFK block 2%, Tb PGK inh 1%, Pin1 inh -1%, PI4K2A inh -1 and PI5P4Ka inh 2.
For CC(=O)C1C(c2ccco2)c2c(noc2C)CC1(C)O (stereo unspecified) the results were Tb PGK inh -2%, Pin1 inh 5% and PI4K2A inh 0.
`CCC(=O)Nc1sc2c(c1C(N)=O)CCN(C(C)=O)C2` gave Tb PFK block -1%, Tb PGK inh inactive, Pin1 inh -4%, PI4K2A inh -10 and PI5P4Ka inh 2.
Screening Cc1ccc(NC(=O)c2cc(-c3ccco3)nc3ccccc23)cc1S(=O)(=O)N1CCOCC1 returned Tb PFK block 13%, Tb PGK inh -5%, Pin1 inh inconclusive, PI4K2A inh inconclusive and PI5P4Ka inh -29.
`COc1ccc(NC(=O)c2sc3nc(C)c(C(=O)Nc4ccc(C)cc4C)c(-c4ccccc4Cl)c3c2N)cc1` gave Tb PGK inh 1%, Pin1 inh inconclusive and PI4K2A inh 2.

Screens deposited in PubChem BioAssay by National Center for Advancing Translational Sciences (NCATS).
